Source: PubChem BioAssay AID1220 (Sanford-Burnham Center for Chemical Genomics, 2008)
About 1,300 (0.68%) of roughly 190,000 compounds were called active. No stated cut-off is given here; in the data, active means inhibition above about 50%; inactive means the rest. The full list was thinned out, with actives kept by preference.

target: Mannose-6-phosphate isomerase (Homo sapiens) (UniProt P34949); experiment: MPI inhibition at elevated mannose 6-phosphate – biochemical, fluorescence intensity, high mannose 6-phosphate, primary screen (AID 1220); conditions: recombinant PMI enzyme, coupled fluorescence intensity; at 20 µM; active compounds read high
Sequence (P34949 whole entry, looked up): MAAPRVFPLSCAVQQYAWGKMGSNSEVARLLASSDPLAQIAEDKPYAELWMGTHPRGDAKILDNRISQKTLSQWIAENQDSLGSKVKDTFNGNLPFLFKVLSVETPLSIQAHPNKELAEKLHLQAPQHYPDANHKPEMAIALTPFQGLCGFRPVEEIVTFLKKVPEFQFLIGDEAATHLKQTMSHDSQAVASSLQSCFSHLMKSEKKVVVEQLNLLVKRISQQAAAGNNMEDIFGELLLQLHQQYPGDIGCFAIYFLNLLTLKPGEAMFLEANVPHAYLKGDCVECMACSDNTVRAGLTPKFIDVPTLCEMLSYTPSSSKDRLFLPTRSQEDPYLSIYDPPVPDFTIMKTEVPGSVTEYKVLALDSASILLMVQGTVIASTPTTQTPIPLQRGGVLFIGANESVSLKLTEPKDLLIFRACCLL

Row | SMILES | inhibition
1 | CCOc1cc(N2CCOCC2)c(OCC)cc1NC(=O)CCC1CCCC1 | 17.2% (inactive)
2 | Cc1cc2cc(C=C(C#N)C#N)c(Cl)nc2cc1C | 54.1% (active)
3 | Cc1ccc(NC(=O)c2cc(S(=O)(=O)N3CCCCC3)ccc2N2CCOCC2)cc1F | 9.5% (inactive)
4 | CC(C(=O)Nc1cccc([N+](=O)[O-])c1)N1CCN(C/C=C/c2ccccc2)CC1 (stereo unspecified) | 12% (inactive)
5 | CCc1cccc(NC(=O)Cn2cc(C=O)c3ccccc32)c1 | -9.7% (inactive)
6 | Cc1cccc(-n2nnc3c(=O)n(CC(=O)Nc4cc(C)on4)cnc32)c1 | -4.2% (inactive)
7 | COc1ccccc1CN1CCNC(=O)C1CC(=O)NCc1csc(C)n1 (stereo unspecified) | 9.7% (inactive)
8 | Oc1ccc(/C=N/N=C/c2ccc(O)cc2)cc1 | -2.8% (inactive)
9 | Cc1ccc2[nH]c(=O)c(C(c3nnnn3C3CCCC3)N3CCCc4ccccc43)cc2c1 (stereo unspecified) | 61.4% (active)
10 | O=C(CN1C(=O)COc2ccccc21)N1CCc2ccccc21 | 1.2% (inactive)
11 | Cc1cc(/C=C2\SC(N)=NC2=O)c(C)n1-c1ccc(F)cc1 | 32.4% (inactive)
12 | COc1ccc2c(C)cc(=O)[nH]c2c1 | -3% (inactive)
13 | Cc1nc2cc(NCc3nc4ccccc4n3Cc3ccccc3)ccc2n1C | 20% (inactive)
14 | COC(=O)c1ccc(NC(=S)NC2c3ccccc3CC2O)cc1 (stereo unspecified) | 15.2% (inactive)
15 | Cc1ccc2cn[nH]c2c1[N+](=O)[O-] | 6.8% (inactive)
16 | C=CCc1cccc(/C=N/NC(=O)CNc2ccccc2)c1O | -4.5% (inactive)
17 | Cc1c(C(=O)Nc2ccccc2)sc2nc[nH]c(=O)c12 | 8.6% (inactive)
18 | CCOc1ccc(C(CC(=O)O)NC(=O)c2cccs2)cc1OC (stereo unspecified) | -10.3% (inactive)
19 | Cc1ccc(-c2nnc(-c3ccccc3)c(-c3ccccc3)n2)cc1 | -0.5% (inactive)
20 | CCCN1CCCc2ccccc21 | -58.9% (inactive)
21 | Cc1nc(NCC2CCCO2)c2nnn(Cc3ccccc3)c2n1 (stereo unspecified) | -3% (inactive)

Row | SMILES | inhibition
22 | CCOc1ccc2oc(C(=O)NC3CCN(Cc4ccccc4)CC3)c(C)c2c1 | -4.4% (inactive)
23 | CC1(C)Cc2ccccc2C2=C(C(=O)N3CCCCCC3)C(=O)C(=O)N21 | 60.5% (active)
24 | Cc1ccc(C)n1-c1ccncc1 | 3.1% (inactive)
25 | CN1C(=O)CC(N2CCC(C(N)=O)CC2)C1=O (stereo unspecified) | -4% (inactive)
26 | O=C(CN1CCN(c2ccc(O)cc2)CC1)Nc1ccc2c(c1)OCCO2 | 62.8% (active)
27 | CS(=O)(=O)N(Cc1ccccc1)c1ccc(C(=O)N2CCOCC2)cc1 | 11.2% (inactive)
28 | Oc1ccc(CNc2ccccc2F)c2cccnc12 | 73.8% (active)
29 | CC(CCc1ccccc1)NC(=O)CN1CCN(c2ccc(O)cc2)CC1 (stereo unspecified) | 65.2% (active)
30 | CC(CC(=O)O)Nc1ccccc1O (stereo unspecified) | 49.3% (inactive)
31 | CC(C)C(=O)N1c2ccccc2NC2=C(C(=O)CCC2)C1c1ccc(N(C)C)cc1 (stereo unspecified) | 60.7% (active)
32 | Cc1cccc(N2CCN(C(=O)c3ccc(CNc4c(N5CCC(C)CC5)c(=O)c4=O)cc3)CC2C)c1 (stereo unspecified) | 4.9% (inactive)
33 | COc1cc(CNc2ccc(N3CCN(C(C)=O)CC3)cc2)ccc1OCc1ccc(F)cc1 | 27% (inactive)
34 | CC(C)(C)NC(=O)NC(=O)CN1CCN(c2ccc(O)cc2)CC1 | 62.6% (active)
35 | CCOC(=O)Cc1csc(NC(=O)NC2(C(F)(F)F)Oc3ccc(Cl)cc3O2)n1 (stereo unspecified) | 47.9% (inactive)
36 | COC(=O)c1ccc(NC(=O)C2CCCN2S(=O)(=O)c2ccc(C)cc2)cc1 (stereo unspecified) | 2.7% (inactive)
37 | CCOC(=O)c1ccc(NC(=S)NC2CCCC2)cc1 | -1.3% (inactive)
38 | NC(=O)C1=C[C@H](c2ccc(Br)cc2)C[C@H](OCc2ccc(CO)cc2)O1 | 51% (active)
39 | COCCNC(=O)Cn1nc(C(F)(F)F)cc1C | 21.9% (inactive)
40 | Cc1ccsc1/C=N/N=C1\C(=O)Nc2ccccc21 | 5.3% (inactive)
41 | Cc1ccc(S(=O)(=O)N2CCOCC2)cc1NC(=O)CN1CCN(c2ccc(O)cc2)CC1 | 53.9% (active)
42 | CCOC(=O)c1c(/N=C/c2cc(C)ccc2O)sc2c1CCN(C)C2 | -5.7% (inactive)

Row | SMILES | inhibition
43 | CC(=O)c1cnc(Nc2ccc(C)cc2)s1 | 1.9% (inactive)
44 | O=C(COc1ccc(Br)cc1)NCCO | 8.7% (inactive)
45 | O=C(CCc1ccccc1)Nc1ccc(N2CCCCC2)cc1 | 3.5% (inactive)
46 | CCOc1ccccc1N1CCN(CC(=O)Nc2nnc(CC)s2)CC1 | -13% (inactive)
47 | Cc1ccccc1NC(=S)N1CCCC1 | 52.6% (active)
48 | Cc1cc2ccccn2c1C(=O)c1ccc(Cl)c([N+](=O)[O-])c1 | 3.4% (inactive)
49 | COc1cccc(C2CC(c3ccc(C(C)C)cc3)n3nc(N)nc3N2)c1 (stereo unspecified) | 11.2% (inactive)
50 | Cc1ccc(N2C(=S)SC3CS(=O)(=O)CC32)cc1 (stereo unspecified) | -0.7% (inactive)
51 | COc1cccc(NC(=O)NC2(C(F)(F)F)Oc3ccccc3O2)c1 | 48.7% (inactive)
52 | COCCn1c(N)c(S(=O)(=O)c2cccs2)c2nc3ccccc3nc21 | 4.3% (inactive)
53 | COc1ccc(NC(=S)Nc2ccccc2SC)c(OC)c1 | 20.7% (inactive)
54 | c1cncc(CSc2ccc(-c3cccnc3)nn2)c1 | -3.2% (inactive)
55 | CC(C)=CCN1CCN(Cc2cnc(N3CCOCC3)s2)CC1CCO (stereo unspecified) | -6.5% (inactive)
56 | O=C(NCCCn1ccnc1)C(Cc1ccc([N+](=O)[O-])cc1)N1C(=O)c2ccccc2C1=O (stereo unspecified) | -5.8% (inactive)
57 | CC(=O)NC(c1cccs1)c1cc([N+](=O)[O-])c2cccnc2c1O (stereo unspecified) | 43.2% (inactive)
58 | CCc1ccc(Oc2cc(C)nc(N)n2)cc1 | -0.3% (inactive)
59 | S=C(Nc1ccc(Cl)cc1)Nc1ccc2cn[nH]c2c1 | 56.6% (active)
60 | COCc1cc(C)nc(SCC(=O)Nc2ccccc2C)c1C#N | -4.7% (inactive)
61 | O=C1CCCC2=C1C(c1ccccc1)CC(=O)N2c1ccc(F)cc1F (stereo unspecified) | 5.4% (inactive)
